We go through 5 compounds from PubChem BioAssay (NCATS).

Assay [1] has as its target Alpha-galactosidase (Coffea arabica) (UniProt Q42656). In words: Counterscreen for Glucocerebrosidase Inhibitors: qHTS Assay for Coffee Bean alpha-Galactosidase at pH 4.5 (AID 957; active = well fitted curve in the direction sought with a large enough effect; an effect the other way counts as inactive or inconclusive;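 note: series mostly up to about 77 µM; plate controls were enzyme alone for no effect and no enzyme for full effect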). Put shortly: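 AC50 values derive from Hill-equation modeling of concentration-response data, normalized to no-enzyme and full-activity controls. The pH 4.5 citrate assay used 2 nM coffee bean enzyme and 80 uM fluorogenic substrate for 20 min.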

The nature of assay [2]: Inducers of the Endoplasmic Reticulum Stress Response (ERSR) in human glioma: Validation (AID 504836; active = well fitted curve in the direction sought with a large enough effect; an effect the other way counts as inactive or inconclusive; note: 0% is about no effect). Put shortly: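 Stably transfected U87-MG human glioma cells carrying a GRP78-based luminescent sensor were seeded at 1000 cells/well, pin-dosed with compounds and incubated 16 h. Luciferase reagent was then added, and end-point luminescence was read after 10 min at room temperature.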

Assay [3] is described as follows: qHTS for Inhibitors of the Functional Ribonucleoprotein Complex (vRNP) of Lassa (LASV) Arenavirus: LASV Primary Screen - GLuc reporter signal (AID 1347082; calls by dose curve; tested in HEK293 reporter line; note: series mostly up to about 57 µM; % is set by controls: 0 for no effect and ±100 for the full control effect; nearly all actives have a fitted effect of over 60% in size).
Assay [4] in a line: qHTS for Inhibitors of the Functional Ribonucleoprotein Complex (vRNP) of Lassa (LASV) Arenavirus: Viability assay - alamar blue signal for LASV Primary Screen (AID 1347083; calls by dose curve; tested in HEK293 reporter line; note: series mostly up to about 57 µM; % is set by controls: 0 for no effect and ±100 for the full control effect; nearly all actives have a fitted effect of over 80% in size).
A short description of assay [5]: qHTS for Inhibitors of the Functional Ribonucleoprotein Complex (vRNP) of Lymphocytic Choriomeningitis Arenaviruses (LCMV): Viability assay - alamar blue signal for LCMV Primary Screen (AID 1347085; calls by dose curve; tested in HEK293 reporter line; note: series mostly up to about 57 µM; % is set by controls: 0 for no effect and ±100 for the full control effect; nearly all actives have a fitted effect of over 80% in size).
Assay [6] has as its target Nucleoprotein (Lymphocytic choriomeningitis virus (strain Armstrong)) (UniProt P09992). The experiment in a line: qHTS for Inhibitors of the Functional Ribonucleoprotein Complex (vRNP) of Lymphocytic Choriomeningitis Arenaviruses (LCMV): LCMV Primary Screen - GLuc reporter signal (AID 1347086). Note: series mostly up to about 57 µM; % is set by controls: 0 for no effect and ±100 for the full control effect; nearly all actives have a fitted effect of over 70% in size.
The target of assay [7] is Bile acid receptor (Homo sapiens) (UniProt Q96RI1). In words: qHTS assay for small molecule agonists of farnesoid X receptor signaling (AID 588527).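 Note: series mostly up to about 77 µM; 0% = vehicle basal and 100% = reference agonist.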 To be noted: HEK293T FXR-UAS-bla, beta-lactamase ratio, 16 h; activation: stronger effect = higher value. Put shortly:
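Quantitative HTS used FXR-UAS-bla HEK293T cells with 16 h compound incubation at 37 C. EC50 values came from concentration-response curves normalized to chenodeoxycholic acid.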

Assay [8] addresses Estrogen receptor (Homo sapiens) (UniProt P03372). In words: qHTS assay for small molecule antagonists of estrogen receptor alpha signaling (AID 588513; active = well fitted curve in the direction sought with a large enough effect in the signal ratio, with a control signal flat, not every such curve was filed as active; the % refers to the signal ratio; note: % is set by controls: 0 for no effect and ±100 for the full control effect). Put shortly: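 Fluorescence from CCF4 substrate after 2 h at room temperature gave reporter activity; cells had been exposed to compound and 0.5nM 17-beta-estradiol for 18 h at 37 C. Hill-equation fitting yielded IC50 and maximal response.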

Assay [9] addresses Thyroid hormone receptor beta (Homo sapiens) (UniProt P10828). In words: qHTS assay for small molecule agonists of thyroid hormone receptor beta signaling (AID 588545).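 Note: 0% = DMSO only and 100% = 10 nM T3.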 Summed up:
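Beta-lactamase reporter activity under TR response element control is measured in HEK 293 cells after 18 hrs compound exposure. Signal is ratiometric CCF4 fluorescence, 460/530 nm.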

The target of assay [10] is Voltage-gated inwardly rectifying potassium channel KCNH2 (Homo sapiens) (UniProt Q12809). The experiment in a line: qHTS Assay for Small Molecule Inhibitors of the Human hERG Channel Activity (AID 588834; active = well fitted curve in the direction sought with a large enough effect; an effect the other way counts as inactive or inconclusive;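 note: top concentration of the series differs between compounds; % is set by controls: 0 for no effect and ±100 for the full control effect; lower thallium flux fluorescence means stronger hERG block; nearly all actives have a fitted effect of over 50% in size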). Summed up: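 hERG-BacMam U2OS, 2000 cells/well; 0.7X FluxOR loading 1 hr RT dark; cpd ~10 min 37 °C; stim buffer; FDSS fluorescence 2 min @ 1 s; AC50 Hill fit.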
Assay [11] in a line: qHTS assay for small molecule agonists of the antioxidant response element (ARE) signaling pathway (AID 651741; active = well fitted activation curve with a large enough effect in the signal ratio; the % refers to the signal ratio; note: potency is the fitted concentration of half-maximal effect; for activation: % of control where 0% means no effect). Put shortly: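 ARE-bla HepG2 cells (beta-lactamase reporter under ARE control) were plated at 2,000 cells/well, preincubated 5 h at 37 C/5% CO2, then treated with DMSO-dissolved compounds for 16 h at 37 C; LiveBLAzer B/G FRET substrate added, fluorescence read after 2 h at room temperature.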

Assay [12] can be described thus: qHTS assay for small molecule agonists of the antioxidant response element (ARE) signaling pathway measured by Nrf2-dependant transcriptional activity (AID 720636; active = well fitted curve in the direction sought with a large enough effect in the repeat runs; an effect the other way counts as inactive or inconclusive; note: % of control where 0% means no effect). Put shortly: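 ARE-luc HepG2 cells carrying an Nrf2-responsive luciferase reporter, in medium with 1% dialyzed FBS, exposed to compound for 16 hr at 37 C, 5% CO2. Luminescence read 30 min after ONE-Glo addition.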

Assay [13] concerns the target Androgen receptor (Homo sapiens) (UniProt P10275). The experiment in a line: qHTS assay for small molecule agonists of androgen receptor signaling (AID 588515; active = well fitted curve in the direction sought with a large enough effect in the signal ratio, with a control signal flat; the % refers to the signal ratio; note: % is set by controls: 0 for no effect and ±100 for the full control effect). The conditions noted are these: AR-UAS-bla HEK293, beta-lactamase ratio, agonist 16 h; stronger effect = higher value. Put shortly:
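EC50 and efficacy came from Hill fits of titrations (up to 92 uM) normalized to 30 nM R1881 as 100% and DMSO as 0%. Compound exposure was 16 h at 37 C on AR-UAS-bla HEK293 cells, with a 405/460/530 nm CCF4 fluorescence read.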

Assay [14] shares this target. The experiment in a line: qHTS assay for small molecule antagonists of androgen receptor signaling (AID 588516; active = well fitted curve in the direction sought with a large enough effect in the signal ratio, with a control signal flat, not every such curve was filed as active; the % refers to the signal ratio; note: % is set by controls: 0 for no effect and ±100 for the full control effect). Put shortly: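 Cells were plated and incubated 5 h, compounds added in titration, then R1881 (10 nM final) as agonist. After 16 h at 37 C, CCF4 substrate was loaded for 2 h at room temperature and fluorescence measured.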
For assay [15], the target named is Bile acid receptor (Homo sapiens) (UniProt Q96RI1). The experiment in a line: qHTS assay for small molecule antagonists of farnesoid X receptor signaling (AID 588526). Note: % is set by controls: 0 for no effect and ±100 for the full control effect. Put shortly:
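Concentration-response titrations were fitted to the Hill equation for half-maximal inhibition and maximal response, with data normalised to 50 uM chenodeoxycholic acid and DMSO control wells. Cells: FXR-UAS-bla HEK293T, dialyzed FBS.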

The nature of assay [16]: qHTS assay for small molecule antagonists of peroxisome proliferator-activated receptor delta signaling (AID 588535; active = well fitted inhibition curve with a large enough effect in the signal ratio, with a control signal flat, not every such curve was filed as active; the % refers to the signal ratio;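 for max response: cells co-treated with a PPAR-delta agonist as stimulator during compound exposure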). To be noted: HEK293T PPARd-UAS-bla, beta-lactamase FRET ratio, 18 h; 460 nm channel. Put shortly:
(§1)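 GeneBLAzer PPAR-delta-UAS-bla HEK293T cells in medium with 2% charcoal/dextran FBS were preincubated 5 hrs at 37 C, then given compounds, incubated 18 hrs at 37 C, and read by CCF4 beta-lactamase fluorescence; IC50 from Hill fits.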

The target of assay [17] is Peroxisome proliferator-activated receptor delta (Homo sapiens) (UniProt Q03181). Described as above. Put shortly: as §1
In assay [18] the target is Peroxisome proliferator-activated receptor gamma (Homo sapiens) (UniProt P37231). The experiment in a line: qHTS assay for small molecule agonists of peroxisome proliferator-activated receptor gamma signaling (AID 588536; active = well fitted curve in the direction sought with a large enough effect in the signal ratio, with a control signal flat, not every such curve was filed as active; the % refers to the signal ratio;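 note: 0% = DMSO basal wells and 100% = rosiglitazone at 2 µM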). Put shortly: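 HEK293 UAS-bla reporter line, 1% charcoal/dextran FBS; titration, 16 h, 37 C; CCF4 loading 2 h RT; fluorescence 460/530 nm. Normalized to rosiglitazone 2 uM = 100%, DMSO = 0%.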

The target in assay [19] is Vitamin D3 receptor (Homo sapiens) (UniProt P11473). The experiment in a line: qHTS assay for small molecule antagonists of vitamin D receptor signaling (AID 588541). Summed up: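 VDR-UAS-bla HEK293T cells (2000/well, 2% charcoal-stripped FBS) were treated with titrated compounds plus 1-alpha,25-dihydroxyvitamin D3 (50 nM or 3 nM final) for 16 h at 37 C. CCF4 beta-lactamase fluorescence was read; Hill fits gave IC50.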

Assay [20] has the same target. The experiment in a line: qHTS assay for small molecule agonists of vitamin D receptor signaling (AID 588543).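 Note: 0% = DMSO basal and 100% = reference agonist control.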 Put shortly: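 Reporter cells (HEK293T, VDR-UAS-bla) were seeded in medium with 2% charcoal-stripped serum and incubated 5 h, then compounds in concentration series were added for 16 h at 37 °C. Stimulation was scaled between DMSO basal and 50 nM 1α,25-dihydroxyvitamin D3.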

A short description of assay [21]: qHTS assay for small molecule agonists of retinoid X receptor alpha signaling (AID 588544).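 For activation: 0% = DMSO basal wells and 100% = reference agonist.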 The conditions noted are these: HEK293T RXRa-UAS-bla, beta-lactamase reporter, 18 h; 530 nm emission.
The target in assay [22] is Retinoic acid receptor RXR-alpha (Homo sapiens) (UniProt P19793). The assay is described as above.
Assay [23] is described as follows: qHTS assay for small molecule antagonists of retinoid X receptor alpha signaling (AID 588546; active = well fitted inhibition curve with a large enough effect in the signal ratio, with a control signal flat, not every such curve was filed as active; the % refers to the signal ratio). The conditions noted are these: HEK293T RXRa-UAS-bla, beta-lactamase ratio, antagonist mode; measured here: W530 green channel, cytotoxicity proxy. Summed up: (§2)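 Beta-lactamase reporter inhibition, read as CCF4 fluorescence ratio (ex 405, em 460/530 nm) after 2 h at RT. HEK293T UAS-bla cells, 2500/well, were stimulated with 9-cis-RA at 500 or 100 nM final alongside test compound for 18 h at 37 C.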

Assay [24] concerns the target Retinoic acid receptor RXR-alpha (Homo sapiens) (UniProt P19793). The description is as above. The conditions noted are these: HEK293T RXRa-UAS-bla, beta-lactamase ratio, antagonist mode. Put shortly:
as §2

Assay [25] concerns the target Thyroid hormone receptor beta (Homo sapiens) (UniProt P10828). The experiment in a line: qHTS assay for small molecule antagonists of thyroid hormone receptor beta signaling (AID 588547; active = well fitted inhibition curve with a large enough effect in the signal ratio, with a control signal flat, not every such curve was filed as active; the % refers to the signal ratio). To be noted: TR-UAS-bla HEK293, beta-lactamase ratio, antagonist mode, 18 h. Put shortly:
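TR-UAS-bla GripTite HEK293 cells in 2% charcoal/dextran FBS medium were preincubated 4 h at 37 C, given compound (0.59 nM to 92 uM) plus 0.4 nM T3 (final) for 18 h, then CCF4 for 2 h at RT; Hill fit gave IC50.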

Assay [26] in a line: qHTS assay for environmental chemicals that activate the Aryl hydrocarbon Receptor (AhR) signaling pathway (AID 651777; active = well fitted curve in the direction sought with a large enough effect; an effect the other way counts as inactive or inconclusive; note: % of control where 0% means no effect; nearly all actives have a fitted effect of over 15% in size). The conditions noted are these: 1A2-DRE human hepatoma cells, luciferase, 24 h; activation: stronger effect = higher value. Put shortly: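 Human hepatoma 1A2-DRE cells stably carrying a DRE/CYP1A2 promoter–luciferase reporter, 1,200 cells/well, exposed to compound 24 hr at 37 C. Luciferase read by One-Glo luminescence after 30 min at room temperature; increased signal marks AhR activation.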

The target in assay [27] is Peroxisome proliferator-activated receptor alpha (Homo sapiens) (UniProt Q07869). In words: qHTS assay for small molecule agonists of the peroxisome proliferator-activated receptor alpha (PPARalpha) signaling pathway (AID 651778; active = well fitted curve in the direction sought with a large enough effect; an effect the other way counts as inactive or inconclusive; note: % of control where 0% means no effect). To be noted: PathHunter PPARalpha complementation, chemiluminescence, 6 h; stronger effect = higher value. Summed up:
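Cells plated at 2,000/well and held overnight at 37 C, 5% CO2, then compound added by pin tool for 6 hr; after PathHunter detection reagent and 60 min at room temperature, chemiluminescence from enzyme complementation was read.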

A short description of assay [28]: qHTS assay for small molecule agonists of the antioxidant response element (ARE) signaling pathway measured by Nrf2-dependant transcriptional activity - cell viability counter screen (AID 720653; active = well fitted curve in the direction sought with a large enough effect in the repeat runs; an effect the other way counts as inactive or inconclusive; note: % is set by controls: 0 for no effect and ±100 for the full control effect). To be noted: ARE-bla HepG2 viability, CellTiter-Glo ATP luminescence, 16 h; max response: stronger effect = lower value. Summed up:
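ARE-bla HepG2 cells (2,000/well) rested 5 hrs at 37C/5% CO2, then exposed to compounds in DMSO for 16 hrs. Viability was read in the same wells as intracellular ATP by luminescence, 30 min at room temperature after reagent addition.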

Assay [29] is described as follows: qHTS assay for cell viability of HEK293 cells (AID 743288; active = well fitted curve in the direction sought with a large enough effect; an effect the other way counts as inactive or inconclusive; note: % is set by controls: 0 for no effect and ±100 for the full control effect; nearly all actives have a fitted effect of over 50% in size). To be noted: ATP luminescence (CellTiter-Glo), 18 h; max response: stronger effect = lower value. Put shortly:
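HEK293 parental, 2,000 cells/well; ≥5 h pre-incubation 37 C; pintool compound addition; 18 h, 37 C; CellTiter-Glo 30 min RT; luminescence read.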

Assay [30] is described as follows: qHTS assay for cell viability of the p53RE-bla HCT-116 cell line (AID 743292; active = well fitted curve in the direction sought with a large enough effect; an effect the other way counts as inactive or inconclusive; note: % is set by controls: 0 for no effect and ±100 for the full control effect; nearly all actives have a fitted effect of over 55% in size). Summed up:
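CellSensor p53RE-bla HCT-116 cells (4,000/well) pre-incubated 5 h at 37 C, then exposed to compounds in DMSO for 16 h at 37 C. Viability read as ATP content by CellTiter-Glo luminescence after 30 min at room temperature.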

The target of assay [31] is Nuclear receptor subfamily 1 group I member 2 (Rattus norvegicus) (UniProt Q9R1A7). In words: qHTS assay for small molecule activators of the rat pregnane X receptor (rPXR) signaling pathway (AID 651751; call rule not given here; note: 0% is about no effect). The conditions noted are these: rPXR reporter cells, luciferase (One-Glo), 24 h.
A short description of assay [32]: qHTS assay for small molecule activators of the human pregnane X receptor (PXR) signaling pathway (AID 720659; call rule not given here; note: 0% is about no effect).

Structures are written as SMILES. “And” between values parts separate entries of the source, which are not always exact repeats. Equal values may be shown once. Records with an inconclusive call do not appear. The source made the active and inactive calls. Unless noted, calls come from the whole dose curve.

Sequence of Nucleoprotein (Lymphocytic choriomeningitis virus (strain Armstrong)) (P09992 whole entry, looked up): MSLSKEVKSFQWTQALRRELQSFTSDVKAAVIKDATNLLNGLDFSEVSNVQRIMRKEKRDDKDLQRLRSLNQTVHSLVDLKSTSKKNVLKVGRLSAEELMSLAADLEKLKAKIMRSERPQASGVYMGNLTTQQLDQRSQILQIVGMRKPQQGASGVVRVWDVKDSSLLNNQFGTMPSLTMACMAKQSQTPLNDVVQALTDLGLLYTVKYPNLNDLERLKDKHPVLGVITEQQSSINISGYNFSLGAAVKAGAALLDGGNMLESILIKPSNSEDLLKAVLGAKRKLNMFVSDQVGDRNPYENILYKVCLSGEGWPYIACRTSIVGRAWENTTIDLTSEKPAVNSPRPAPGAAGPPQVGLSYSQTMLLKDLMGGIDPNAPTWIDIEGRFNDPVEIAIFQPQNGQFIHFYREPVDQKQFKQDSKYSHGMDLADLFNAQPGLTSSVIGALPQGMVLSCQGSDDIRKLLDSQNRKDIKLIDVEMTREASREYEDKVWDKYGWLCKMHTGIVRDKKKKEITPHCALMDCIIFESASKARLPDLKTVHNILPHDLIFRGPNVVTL
Sequence of Bile acid receptor (Homo sapiens) (Q96RI1 whole entry, looked up): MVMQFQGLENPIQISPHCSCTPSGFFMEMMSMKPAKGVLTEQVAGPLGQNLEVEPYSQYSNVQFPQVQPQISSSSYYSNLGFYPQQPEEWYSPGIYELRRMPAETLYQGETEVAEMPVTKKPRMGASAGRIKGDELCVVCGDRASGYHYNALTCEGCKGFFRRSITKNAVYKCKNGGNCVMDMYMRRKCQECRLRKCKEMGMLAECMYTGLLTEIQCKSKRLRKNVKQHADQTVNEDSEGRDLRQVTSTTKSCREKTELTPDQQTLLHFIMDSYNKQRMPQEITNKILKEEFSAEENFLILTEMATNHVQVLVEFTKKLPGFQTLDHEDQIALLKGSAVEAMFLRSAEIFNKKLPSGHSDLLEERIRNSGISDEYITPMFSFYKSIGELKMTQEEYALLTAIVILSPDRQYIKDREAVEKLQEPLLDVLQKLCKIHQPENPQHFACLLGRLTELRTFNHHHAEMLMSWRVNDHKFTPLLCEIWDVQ
Sequence of Thyroid hormone receptor beta (Homo sapiens) (P10828 whole entry, looked up): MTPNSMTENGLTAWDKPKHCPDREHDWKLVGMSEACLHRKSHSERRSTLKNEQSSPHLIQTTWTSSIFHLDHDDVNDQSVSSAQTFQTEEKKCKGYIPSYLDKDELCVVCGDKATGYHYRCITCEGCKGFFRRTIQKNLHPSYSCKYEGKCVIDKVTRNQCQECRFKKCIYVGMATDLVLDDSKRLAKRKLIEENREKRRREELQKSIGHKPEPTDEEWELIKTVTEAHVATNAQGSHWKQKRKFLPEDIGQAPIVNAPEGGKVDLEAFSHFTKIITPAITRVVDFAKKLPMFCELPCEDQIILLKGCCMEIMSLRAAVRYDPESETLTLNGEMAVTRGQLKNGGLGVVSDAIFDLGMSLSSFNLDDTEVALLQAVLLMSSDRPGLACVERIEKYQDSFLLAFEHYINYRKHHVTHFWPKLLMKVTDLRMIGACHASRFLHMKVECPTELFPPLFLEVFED
Sequence of Retinoic acid receptor RXR-alpha (Homo sapiens) (P19793 whole entry, looked up): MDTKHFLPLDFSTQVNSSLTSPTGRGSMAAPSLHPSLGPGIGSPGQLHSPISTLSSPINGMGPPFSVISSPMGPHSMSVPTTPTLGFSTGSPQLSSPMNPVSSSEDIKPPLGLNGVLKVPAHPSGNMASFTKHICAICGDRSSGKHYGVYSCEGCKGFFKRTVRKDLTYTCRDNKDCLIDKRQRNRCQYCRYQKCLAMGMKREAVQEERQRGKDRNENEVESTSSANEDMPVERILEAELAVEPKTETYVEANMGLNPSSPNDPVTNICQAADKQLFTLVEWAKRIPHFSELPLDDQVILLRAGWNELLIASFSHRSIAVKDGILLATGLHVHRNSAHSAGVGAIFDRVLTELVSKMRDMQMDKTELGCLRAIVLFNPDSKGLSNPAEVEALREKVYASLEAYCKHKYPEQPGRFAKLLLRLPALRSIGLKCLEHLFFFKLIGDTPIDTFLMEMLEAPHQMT
Sequence of Androgen receptor (Homo sapiens) (P10275 whole entry, looked up): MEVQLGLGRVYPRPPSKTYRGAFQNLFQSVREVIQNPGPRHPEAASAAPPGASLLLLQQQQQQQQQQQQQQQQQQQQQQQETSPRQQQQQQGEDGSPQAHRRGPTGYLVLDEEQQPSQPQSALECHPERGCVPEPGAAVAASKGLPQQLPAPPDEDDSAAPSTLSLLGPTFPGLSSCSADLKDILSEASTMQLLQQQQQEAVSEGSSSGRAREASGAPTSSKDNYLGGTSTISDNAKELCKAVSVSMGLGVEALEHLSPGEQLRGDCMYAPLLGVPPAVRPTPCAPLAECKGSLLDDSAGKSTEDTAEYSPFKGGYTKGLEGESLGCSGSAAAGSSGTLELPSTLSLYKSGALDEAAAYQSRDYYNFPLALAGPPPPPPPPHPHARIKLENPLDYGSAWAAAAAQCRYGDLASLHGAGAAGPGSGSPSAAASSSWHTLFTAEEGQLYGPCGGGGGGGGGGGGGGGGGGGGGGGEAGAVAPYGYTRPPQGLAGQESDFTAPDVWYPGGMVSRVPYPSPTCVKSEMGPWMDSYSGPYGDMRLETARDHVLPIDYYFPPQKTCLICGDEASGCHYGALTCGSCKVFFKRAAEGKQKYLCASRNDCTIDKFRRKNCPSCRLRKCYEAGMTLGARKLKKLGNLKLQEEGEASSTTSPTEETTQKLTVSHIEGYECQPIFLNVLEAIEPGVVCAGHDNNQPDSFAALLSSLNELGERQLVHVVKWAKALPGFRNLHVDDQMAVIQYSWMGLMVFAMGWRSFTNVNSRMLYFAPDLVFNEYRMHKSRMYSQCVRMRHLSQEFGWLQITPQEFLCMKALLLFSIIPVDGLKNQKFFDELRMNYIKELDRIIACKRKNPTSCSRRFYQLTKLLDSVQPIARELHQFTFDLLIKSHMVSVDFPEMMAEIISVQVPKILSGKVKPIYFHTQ
Sequence of Vitamin D3 receptor (Homo sapiens) (P11473 whole entry, looked up): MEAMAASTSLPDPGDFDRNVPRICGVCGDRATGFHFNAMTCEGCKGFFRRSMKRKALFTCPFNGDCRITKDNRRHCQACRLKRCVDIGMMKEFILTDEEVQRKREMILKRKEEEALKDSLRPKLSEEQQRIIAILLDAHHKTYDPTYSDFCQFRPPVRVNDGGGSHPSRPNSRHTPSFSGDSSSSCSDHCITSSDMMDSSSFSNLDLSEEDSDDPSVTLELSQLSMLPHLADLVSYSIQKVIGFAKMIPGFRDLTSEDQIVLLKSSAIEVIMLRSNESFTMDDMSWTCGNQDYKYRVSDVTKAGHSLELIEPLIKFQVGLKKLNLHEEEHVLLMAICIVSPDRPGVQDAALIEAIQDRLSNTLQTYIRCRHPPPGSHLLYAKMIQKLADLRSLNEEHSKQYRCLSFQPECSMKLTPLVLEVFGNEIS
Sequence of Voltage-gated inwardly rectifying potassium channel KCNH2 (Homo sapiens) (Q12809 whole entry, looked up): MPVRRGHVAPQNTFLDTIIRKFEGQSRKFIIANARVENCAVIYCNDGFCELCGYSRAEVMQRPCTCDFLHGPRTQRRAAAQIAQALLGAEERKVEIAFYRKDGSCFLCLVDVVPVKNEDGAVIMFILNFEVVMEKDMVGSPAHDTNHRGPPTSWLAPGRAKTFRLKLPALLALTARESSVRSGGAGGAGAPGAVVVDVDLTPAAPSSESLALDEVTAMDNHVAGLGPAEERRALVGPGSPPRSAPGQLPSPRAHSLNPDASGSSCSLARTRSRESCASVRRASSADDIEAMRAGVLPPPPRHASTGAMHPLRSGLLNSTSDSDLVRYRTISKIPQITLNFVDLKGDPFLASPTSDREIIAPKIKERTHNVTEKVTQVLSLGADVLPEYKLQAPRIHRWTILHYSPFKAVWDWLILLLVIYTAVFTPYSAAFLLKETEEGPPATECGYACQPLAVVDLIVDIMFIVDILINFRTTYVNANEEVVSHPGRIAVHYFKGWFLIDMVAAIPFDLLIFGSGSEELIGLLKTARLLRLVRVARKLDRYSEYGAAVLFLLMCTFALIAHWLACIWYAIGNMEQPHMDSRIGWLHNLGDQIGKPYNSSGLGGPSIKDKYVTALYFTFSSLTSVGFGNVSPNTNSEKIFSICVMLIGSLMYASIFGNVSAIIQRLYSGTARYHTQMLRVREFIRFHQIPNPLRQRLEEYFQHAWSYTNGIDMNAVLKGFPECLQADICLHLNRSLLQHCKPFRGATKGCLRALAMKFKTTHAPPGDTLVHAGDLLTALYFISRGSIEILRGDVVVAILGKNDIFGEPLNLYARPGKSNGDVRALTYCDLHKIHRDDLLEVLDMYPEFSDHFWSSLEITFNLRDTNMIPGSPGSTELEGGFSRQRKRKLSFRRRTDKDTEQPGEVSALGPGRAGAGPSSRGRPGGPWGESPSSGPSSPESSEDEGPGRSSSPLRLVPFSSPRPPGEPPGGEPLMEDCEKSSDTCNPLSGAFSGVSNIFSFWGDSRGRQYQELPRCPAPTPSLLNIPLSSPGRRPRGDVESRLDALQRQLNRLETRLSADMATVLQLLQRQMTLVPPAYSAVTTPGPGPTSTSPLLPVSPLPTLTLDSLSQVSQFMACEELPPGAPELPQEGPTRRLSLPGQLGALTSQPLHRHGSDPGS
Sequence of Peroxisome proliferator-activated receptor gamma (Homo sapiens) (P37231 whole entry, looked up): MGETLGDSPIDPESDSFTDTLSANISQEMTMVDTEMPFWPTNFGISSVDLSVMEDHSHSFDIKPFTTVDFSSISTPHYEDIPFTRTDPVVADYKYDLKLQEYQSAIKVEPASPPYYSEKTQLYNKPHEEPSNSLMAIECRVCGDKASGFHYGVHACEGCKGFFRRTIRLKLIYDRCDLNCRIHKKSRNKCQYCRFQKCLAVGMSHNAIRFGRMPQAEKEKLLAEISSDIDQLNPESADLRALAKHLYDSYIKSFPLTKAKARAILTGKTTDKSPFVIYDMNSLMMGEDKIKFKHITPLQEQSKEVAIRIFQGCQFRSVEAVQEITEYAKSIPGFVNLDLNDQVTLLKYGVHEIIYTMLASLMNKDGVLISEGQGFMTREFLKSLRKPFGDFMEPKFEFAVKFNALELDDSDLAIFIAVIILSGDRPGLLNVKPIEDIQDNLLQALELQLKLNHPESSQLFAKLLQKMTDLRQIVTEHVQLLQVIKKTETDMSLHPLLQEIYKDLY

For `CN=C(N)NCCC[C@H](N)C(=O)O`, the compound was called inactive in assay [1] and in assay [2]. For the same compound, the Potency result in assay [3], in [4], in [5] and in assay [6] was “inactive” in each case.

With `OCCO`, in [7], the activation is 1.31% (inactive). Moreover, the Potency entry in [3], in assay [4], in [5] and in [6] was “inactive” each time.

Turning to `CCCCC(CC)CO` (stereo not drawn), the activation in [7] is -0.465% (inactive). Further, the Potency entry in assay [3], in [4], in assay [5] and in assay [6] was “inactive” throughout.

For `C[C@H](CCC(=O)O)[C@H]1CC[C@H]2[C@@H]3CC[C@@H]4C[C@H](O)CC[C@]4(C)[C@H]3CC[C@]12C`, the Potency entry in assay [8], in [9], in assay [10], in assay [12], in [3] and in assay [4] was “inactive” throughout. Moreover, the Potency entry in assay [5] and in assay [6] was “inactive” each time. Moreover, the Potency in [11] is 26.6 µM (active) and 19.3 µM (active).

For the compound `Cc1ccc(C)c2ccccc12`, the results for the activation in [13], in [7] and in assay [26] were 26.3% (inactive), -1.23% (inactive) and 1.38% (inactive), respectively. Moreover, the compound was called inactive in assay [14], in assay [17], in assay [18], in assay [19], in assay [22] and in assay [30]. Moreover, the call in [32] was inactive. Moreover, the Potency result in assay [15], in assay [20], in assay [9], in [11], in [12] and in assay [3] was “inactive” each time. Also, the Potency result in assay [4], in assay [5] and in assay [6] was “inactive” throughout. In addition, the max response is 22.6% in assay [16]; -18.4% in [21]; -5.36% in assay [23]; 3.54% (inactive) in [24]; -1.64% (inactive) in assay [27]; -14.6% (inactive) in assay [28]. For the same compound, the figures for the max response in assay [29] and in [31] were -1.65% (inactive) and -3.33% (inactive), respectively. The activity change % (negative = inhibition) in assay [25] is -0.662% (inactive).
